Only some compounds are listed: those with a hit (about 6.5% of all), similar ones and a draw of the others.
TGFb SMAD3 inh: inhibitors of TGF-b signaling. HepG2 CAGA-GFP TGF-b/SMAD3 reporter, GFP fluorescence, 18 h; TGF-beta stimulated, 500 pg/mL final. Potency, µM (series often up to 46.1 µM), without a hit: top-dose activity, negative = inhibition, usual class: inhibitors. 1.2% of 410,000 active. AID 588855; note: potency is the fitted concentration of half-maximal effect; % is set by controls: 0 for no effect and ±100 for the full control effect; nearly all actives have a fitted effect of over 65% in size
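Smad-responsive CAGA-GFP expression was quantified in HEPG2 cells exposed to compounds and 500 pg/mL final TGF-beta for 18 h at 37 degrees C; unstimulated wells defined full inhibition.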
HT1080-NT tox: kills 2HG-producing HT-1080-NT fibrosarcoma cells; Potency, µM (highest dose often 46.1 µM), inactives show top-dose activity, negative = less viability, actives largely listed as cytotoxic; 1.6% of 360,000 active; HT-1080-NT fibrosarcoma viability, CellTiter-Glo ATP luminescence, 48 h;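 note: NT is the 2HG producing partner of a matched IDH1 knockdown line; potency is the fitted concentration of half-maximal effect; 0% = DMSO-treated cells and -100% = media-only wells without cells; nearly all actives have a fitted effect of over 55% in size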
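A 48-hour cytotoxicity screen used HT-1080-NT cells plated 2 hours before compound delivery. ATP-based CellTiter-Glo luminescence measured viability, normalized to DMSO and no-cell controls.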
HT1080 IDH1KD tx: kills HT-1080 cells with IDH1 knockdown; HT-1080 IDH1 knockdown viability, ATP luminescence, 48 h; Potency, µM (titrated, usually from 46.1 µM), without a hit: at the top dose activity, negative = toxicity, most hits filed as cytotoxic; 2% of 360,000 active;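 note: potency is the fitted concentration of half-maximal effect; 0% = DMSO wells and -100% = cell-free medium wells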
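Viability of IDH1-knockdown HT-1080 fibrosarcoma cells was assessed by CellTiter-Glo after 48 h at 37 °C with titrated compound; concentration-effect curves were classified by fit quality and response size.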
Giardia kill: Giardia lamblia killing; Giardia lamblia trophozoite viability; activity change, % at 7.66 µM, hits read low; 0.15% of 340,000 active; AID 540267; in the data active = activity change below about -80%; inconclusive = between about -30% and that limit;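 note: parasites exposed to compound for two days anaerobically before the ATP read; % is set by controls: 0 for no effect and ±100 for the full control effect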
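Killing of trophozoites was scored by loss of ATP luminescence after a 48 hrs anaerobic exposure to compounds at 37 deg C, using 100 cells per well.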
IL-1B inflam inh: inflammasome signaling inhibition, IL-1 beta readout; activity change, % at 57.5 µM; AID 743279; THP-1 LPS/ATP IL-1B secretion, AlphaLISA, 16 h; active compounds read low; 4.7% of 360,000 active; in the data active = activity change below about -50%; inconclusive = mostly about -30% to -49%; note: % is set by controls: 0 for no effect and ±100 for the full control effect
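THP-1 cells pretreated 1 hr with compounds (up to 57.5 uM final), then stimulated with LPS (250 ng/mL final) plus ATP (1.25 mM final); secreted IL-1B measured by AlphaLISA after 16 hr, decreased signal indicating inhibition.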
HepG2 viability: kills HepG2 cells in TGF-b inhibitor counter-screen; HepG2 CAGA-GFP viability, ATP luminescence, 18 h; Potency, µM (top dose mostly 46.1 µM), for the others: at the highest dose activity change, negative = cytotoxicity, hits mostly cytotoxic; 0.76% of 410,000 active; AID 588856; note: potency is the fitted concentration of half-maximal effect
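CellTiter-Glo luminescence gave cytotoxicity after 18 hours at 37 degrees C. The cells were HepG2 CAGA-GFP in 1% FBS DMEM, stimulated with 500 pg/mL TGF-beta after compound addition. %Activity was normalised to no-cell wells (complete cell-killing) and DMSO (no toxicity), and curves were fitted and classified.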
Active calls of the source: *. Unless noted, calls come from the whole dose curve; as a rule, active = well fitted curve in the direction sought with a large enough effect; inconclusive = small, poorly fitted or top-dose-only effect, or another doubt; inactive = no such curve, though single readings can be large; an effect the other way counts as inactive or inconclusive.

OCC1(Cc2ccccc2)CCN(Cc2ccc(C(F)(F)F)cc2)CC1 was read as TGFb SMAD3 inh inconclusive, HT1080-NT tox 3%, HT1080 IDH1KD tx -12%, Giardia kill -14, IL-1B inflam inh -51* and HepG2 viability -63%.
Screening CC(Nc1oc(-c2ccc(COc3ccccc3)o2)nc1C#N)c1ccccc1 (stereo not given) returned TGFb SMAD3 inh inconclusive and HepG2 viability 11µM*.
Cc1ccc(C)c(N=Nc2nc3ccccc3n2C)c1 was read as TGFb SMAD3 inh inconclusive, HT1080-NT tox 4µM*, HT1080 IDH1KD tx 7.9µM*, Giardia kill -22, IL-1B inflam inh -80* and HepG2 viability -54%.
Screening Cn1c(N)c(C(=O)COC(=O)c2cc(S(=O)(=O)N3CCOCC3)ccc2F)c(=O)n(C)c1=O returned TGFb SMAD3 inh 10%, HT1080-NT tox inconclusive, HT1080 IDH1KD tx inconclusive, Giardia kill -5, IL-1B inflam inh -105* and HepG2 viability 3%.
O=[N+]([O-])c1cc(CN2CCCC2)c2cccnc2c1O was read as TGFb SMAD3 inh 6%, HT1080-NT tox 16µM*, HT1080 IDH1KD tx inconclusive, Giardia kill 10, IL-1B inflam inh -3 and HepG2 viability 1%.
`CCC(=O)N1CCN(c2ccc(NC(=O)c3ccc([N+](=O)[O-])o3)cc2)CC1` gave TGFb SMAD3 inh inconclusive, HT1080-NT tox 6.5µM*, HT1080 IDH1KD tx 5.2µM*, Giardia kill inconclusive, IL-1B inflam inh -103* and HepG2 viability -45%.
For Cc1ccc(N2C(=O)NC(NC(=O)C3CC3)(C(F)(F)F)C2=O)cc1 (stereo not given) the results were TGFb SMAD3 inh -4%, HT1080-NT tox -4%, HT1080 IDH1KD tx 4%, Giardia kill -19, IL-1B inflam inh -8 and HepG2 viability -2%.
`CCCCOC(=O)Nc1nnc(C(C)C)s1` gave TGFb SMAD3 inh -9%, HT1080-NT tox -7%, HT1080 IDH1KD tx -8%, Giardia kill 24, IL-1B inflam inh -1 and HepG2 viability -7%.
CCOc1ccccc1NC(=O)c1nnn(CC(=O)Nc2ccc3c(c2)OCO3)c1N was read as TGFb SMAD3 inh 1%, HT1080-NT tox 1%, HT1080 IDH1KD tx -9%, Giardia kill -13, IL-1B inflam inh -8 and HepG2 viability 0%.
For CCCCn1c(N)c(N(CCOC)C(=O)Cn2c(=O)oc3ccccc32)c(=O)[nH]c1=O the results were TGFb SMAD3 inh -3%, HT1080-NT tox 0%, HT1080 IDH1KD tx 5%, Giardia kill -8, IL-1B inflam inh 31 and HepG2 viability -3%.
`CC1CCN(S(=O)(=O)c2ccc(NC(=O)CNC3CCCCC3)cc2)CC1` gave TGFb SMAD3 inh 4%, HT1080-NT tox -2%, HT1080 IDH1KD tx -3%, Giardia kill 18, IL-1B inflam inh -87* and HepG2 viability -1%.
Cn1nc(C(=O)N2CCN(C(c3ccccc3)c3ccccc3)CC2)c2ccccc2c1=O was read as TGFb SMAD3 inh -17%, HT1080-NT tox inconclusive, HT1080 IDH1KD tx inconclusive, Giardia kill 24, IL-1B inflam inh -3 and HepG2 viability -3%.
O=C(c1cccc(S(=O)(=O)N2CCOCC2)c1)N(Cc1nnc(-c2ccccc2Cl)o1)C1CC1 was read as TGFb SMAD3 inh 1%, HT1080-NT tox -9%, HT1080 IDH1KD tx -9%, Giardia kill -11, IL-1B inflam inh -2 and HepG2 viability -4%.
`CCC(=O)N1CC23C=CC(CC2CC12CCCCC2)O3` (stereo not given) gave TGFb SMAD3 inh -12%, HT1080-NT tox 7%, HT1080 IDH1KD tx -2%, Giardia kill -13, IL-1B inflam inh 9 and HepG2 viability 0%.
`CCCNC(=S)NC1CC2CCC(C1)N2Cc1ccccc1` (stereo not given) gave TGFb SMAD3 inh 21%, HT1080-NT tox 4%, HT1080 IDH1KD tx 3%, Giardia kill -14, IL-1B inflam inh -4 and HepG2 viability 5%.
O=C(Nc1cc(Cl)ccc1N1CCOCC1)c1ccc2c(c1)OCCO2 was read as TGFb SMAD3 inh -5%, HT1080-NT tox 0%, HT1080 IDH1KD tx 0%, Giardia kill 2, IL-1B inflam inh -71* and HepG2 viability -16%.
`COc1ccc(/C=C2/SC(=O)N(CCNC(=O)C3CCCN3C(=O)c3cccs3)C2=O)cc1` (stereo not given) gave TGFb SMAD3 inh -12%, HT1080-NT tox 5%, HT1080 IDH1KD tx -3%, Giardia kill -7, IL-1B inflam inh -149* and HepG2 viability -3%.
Screening O=C(Nc1cccc(Cl)c1)N(CCN1CCOCC1)Cc1ccccc1F returned TGFb SMAD3 inh 1%, HT1080-NT tox -4%, HT1080 IDH1KD tx -3%, Giardia kill 2, IL-1B inflam inh inconclusive and HepG2 viability -19%.
CCCCN(CCCNC(=O)C1CCN(S(=O)(=O)N2CCOCC2)CC1)c1ccccc1 was read as TGFb SMAD3 inh -8%, HT1080-NT tox -2%, HT1080 IDH1KD tx -3%, Giardia kill 0, IL-1B inflam inh -19 and HepG2 viability -2%.
Nc1nc(SCC(=O)Nc2cc(Cl)c(Cl)cc2Cl)n[nH]1 was read as TGFb SMAD3 inh 6%, HT1080-NT tox 12%, HT1080 IDH1KD tx 10%, Giardia kill 1, IL-1B inflam inh -52* and HepG2 viability -5%.
Screening O=C1CCCC1C(=O)Nc1ccc2ccccc2c1 (stereo not given) returned TGFb SMAD3 inh -22%, HT1080-NT tox 3%, HT1080 IDH1KD tx 2%, Giardia kill inconclusive, IL-1B inflam inh inconclusive and HepG2 viability 1%.
For CCOc1ccc2nc(C)cc(Nc3ccc4c(c3)OCCO4)c2c1 the results were TGFb SMAD3 inh 22µM*, HT1080-NT tox inconclusive, HT1080 IDH1KD tx inconclusive, Giardia kill 28, IL-1B inflam inh -100* and HepG2 viability -81%.
For O=C1c2ccccc2S(=O)(=O)c2cc(C(=O)N3CCC(O)CC3)ccc21 the results were TGFb SMAD3 inh 16%, HT1080-NT tox 2%, HT1080 IDH1KD tx 3%, Giardia kill -5, IL-1B inflam inh 13 and HepG2 viability 3%.
For Cc1ccc(-c2nn(-c3ccccc3)cc2C(N)=O)o1 the results were TGFb SMAD3 inh 0%, HT1080-NT tox 4%, HT1080 IDH1KD tx 2%, Giardia kill -13, IL-1B inflam inh 17 and HepG2 viability -19%.
For CN(CC(=O)Nc1ccc(N2CCOCC2)cc1)CC(=O)Nc1ccc(C(F)(F)F)cc1 the results were TGFb SMAD3 inh -13%, HT1080-NT tox -11%, HT1080 IDH1KD tx -24%, Giardia kill -12, IL-1B inflam inh -25 and HepG2 viability -27%.
